The target in assay [1] is T1, Ephrin type-B receptor 1 (Homo sapiens) (UniProt P54762).
T1 sequence (whole entry): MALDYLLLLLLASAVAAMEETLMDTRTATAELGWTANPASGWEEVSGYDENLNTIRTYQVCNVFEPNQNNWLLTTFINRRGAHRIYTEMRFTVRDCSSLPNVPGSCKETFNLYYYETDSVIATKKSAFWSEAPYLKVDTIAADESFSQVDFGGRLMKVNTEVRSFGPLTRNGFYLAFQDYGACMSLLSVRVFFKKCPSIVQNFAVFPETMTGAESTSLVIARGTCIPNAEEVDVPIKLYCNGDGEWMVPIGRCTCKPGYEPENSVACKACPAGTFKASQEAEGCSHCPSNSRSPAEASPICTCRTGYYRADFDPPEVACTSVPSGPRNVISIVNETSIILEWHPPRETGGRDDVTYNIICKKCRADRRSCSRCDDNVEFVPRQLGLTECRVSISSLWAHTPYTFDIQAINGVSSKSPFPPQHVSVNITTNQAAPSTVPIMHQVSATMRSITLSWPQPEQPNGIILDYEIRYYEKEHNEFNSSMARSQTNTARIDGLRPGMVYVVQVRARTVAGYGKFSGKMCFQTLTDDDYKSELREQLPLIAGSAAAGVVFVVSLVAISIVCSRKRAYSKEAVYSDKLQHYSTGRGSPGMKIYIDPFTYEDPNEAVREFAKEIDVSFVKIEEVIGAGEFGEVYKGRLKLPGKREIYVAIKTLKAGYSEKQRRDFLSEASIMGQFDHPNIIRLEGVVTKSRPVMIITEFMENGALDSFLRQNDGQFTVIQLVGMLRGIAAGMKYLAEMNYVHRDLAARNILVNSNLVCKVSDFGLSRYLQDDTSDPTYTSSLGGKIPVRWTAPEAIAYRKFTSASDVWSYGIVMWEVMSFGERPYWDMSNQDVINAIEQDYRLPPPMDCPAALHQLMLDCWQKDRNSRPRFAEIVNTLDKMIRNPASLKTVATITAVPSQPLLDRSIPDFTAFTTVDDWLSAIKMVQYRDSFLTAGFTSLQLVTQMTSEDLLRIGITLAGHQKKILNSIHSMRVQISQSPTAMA
The settings on record: at 10 µM.

Assay [2] has as its target T2, Ephrin type-B receptor 2 (Homo sapiens) (UniProt P29323).
T2 sequence (whole entry): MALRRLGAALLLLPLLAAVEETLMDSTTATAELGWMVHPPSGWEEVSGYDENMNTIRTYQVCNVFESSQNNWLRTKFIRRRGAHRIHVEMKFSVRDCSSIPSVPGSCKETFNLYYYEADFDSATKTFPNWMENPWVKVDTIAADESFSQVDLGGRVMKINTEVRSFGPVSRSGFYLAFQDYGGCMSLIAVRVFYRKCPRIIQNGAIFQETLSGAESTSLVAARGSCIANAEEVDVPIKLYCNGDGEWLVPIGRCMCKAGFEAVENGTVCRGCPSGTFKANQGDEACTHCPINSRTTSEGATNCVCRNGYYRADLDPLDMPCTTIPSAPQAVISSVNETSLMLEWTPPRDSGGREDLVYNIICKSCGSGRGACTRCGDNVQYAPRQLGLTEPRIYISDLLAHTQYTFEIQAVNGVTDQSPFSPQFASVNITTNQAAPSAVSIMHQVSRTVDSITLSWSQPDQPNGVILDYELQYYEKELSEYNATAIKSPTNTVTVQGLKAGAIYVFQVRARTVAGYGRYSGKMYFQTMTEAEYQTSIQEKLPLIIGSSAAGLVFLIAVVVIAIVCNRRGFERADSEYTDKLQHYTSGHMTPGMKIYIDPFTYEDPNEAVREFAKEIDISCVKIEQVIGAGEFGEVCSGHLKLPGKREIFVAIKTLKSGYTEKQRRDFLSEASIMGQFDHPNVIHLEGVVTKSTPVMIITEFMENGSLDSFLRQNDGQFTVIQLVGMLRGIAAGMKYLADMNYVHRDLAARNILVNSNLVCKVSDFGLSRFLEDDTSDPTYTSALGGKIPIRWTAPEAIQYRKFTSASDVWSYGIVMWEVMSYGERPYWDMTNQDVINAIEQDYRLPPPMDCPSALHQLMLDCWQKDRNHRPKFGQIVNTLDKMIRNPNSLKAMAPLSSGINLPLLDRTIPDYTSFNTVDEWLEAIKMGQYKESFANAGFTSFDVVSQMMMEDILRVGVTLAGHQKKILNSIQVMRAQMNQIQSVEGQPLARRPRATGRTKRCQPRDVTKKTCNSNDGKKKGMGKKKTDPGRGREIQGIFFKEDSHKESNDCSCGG
The conditions noted are these: at 1 µM.

Assay [3] deals with T2, Ephrin type-B receptor 2 (Homo sapiens). The conditions noted are these: at 10 µM.
Assay [4] has as its target T3, Ephrin type-B receptor 3 (Homo sapiens) (UniProt P54753).
T3 sequence (whole entry): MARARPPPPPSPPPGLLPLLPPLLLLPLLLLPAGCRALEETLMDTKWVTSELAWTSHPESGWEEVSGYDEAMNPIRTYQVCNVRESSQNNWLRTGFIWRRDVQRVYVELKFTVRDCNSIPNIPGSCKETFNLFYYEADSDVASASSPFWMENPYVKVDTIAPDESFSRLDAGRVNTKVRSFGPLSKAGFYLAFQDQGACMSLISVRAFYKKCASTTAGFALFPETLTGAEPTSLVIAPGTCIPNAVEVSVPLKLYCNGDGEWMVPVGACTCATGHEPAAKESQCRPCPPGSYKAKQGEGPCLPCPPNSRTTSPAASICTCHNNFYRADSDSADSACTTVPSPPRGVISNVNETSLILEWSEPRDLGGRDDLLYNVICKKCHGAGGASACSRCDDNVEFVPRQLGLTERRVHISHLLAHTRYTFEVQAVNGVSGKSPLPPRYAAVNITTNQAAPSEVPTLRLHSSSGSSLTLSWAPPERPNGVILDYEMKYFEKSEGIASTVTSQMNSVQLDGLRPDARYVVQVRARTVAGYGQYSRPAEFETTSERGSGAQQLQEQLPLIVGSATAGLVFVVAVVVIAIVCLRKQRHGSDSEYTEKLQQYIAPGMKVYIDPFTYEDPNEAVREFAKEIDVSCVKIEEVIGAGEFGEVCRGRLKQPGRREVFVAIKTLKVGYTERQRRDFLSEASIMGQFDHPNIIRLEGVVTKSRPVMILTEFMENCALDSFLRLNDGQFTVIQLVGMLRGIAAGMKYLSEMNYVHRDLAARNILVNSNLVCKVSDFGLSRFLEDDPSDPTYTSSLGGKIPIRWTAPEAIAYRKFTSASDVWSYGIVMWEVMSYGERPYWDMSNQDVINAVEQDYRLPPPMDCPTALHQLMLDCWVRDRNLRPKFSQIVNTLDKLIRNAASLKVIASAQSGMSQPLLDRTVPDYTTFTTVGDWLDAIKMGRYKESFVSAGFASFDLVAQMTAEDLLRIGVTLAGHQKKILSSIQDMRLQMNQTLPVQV
The settings on record: at 1 µM.

Assay [5] has as its target T3, Ephrin type-B receptor 3 (Homo sapiens). The conditions noted are these: at 10 µM.
For assay [6], the target named is T4, Ephrin type-B receptor 4 (Homo sapiens) (UniProt P54760).
T4 sequence (whole entry): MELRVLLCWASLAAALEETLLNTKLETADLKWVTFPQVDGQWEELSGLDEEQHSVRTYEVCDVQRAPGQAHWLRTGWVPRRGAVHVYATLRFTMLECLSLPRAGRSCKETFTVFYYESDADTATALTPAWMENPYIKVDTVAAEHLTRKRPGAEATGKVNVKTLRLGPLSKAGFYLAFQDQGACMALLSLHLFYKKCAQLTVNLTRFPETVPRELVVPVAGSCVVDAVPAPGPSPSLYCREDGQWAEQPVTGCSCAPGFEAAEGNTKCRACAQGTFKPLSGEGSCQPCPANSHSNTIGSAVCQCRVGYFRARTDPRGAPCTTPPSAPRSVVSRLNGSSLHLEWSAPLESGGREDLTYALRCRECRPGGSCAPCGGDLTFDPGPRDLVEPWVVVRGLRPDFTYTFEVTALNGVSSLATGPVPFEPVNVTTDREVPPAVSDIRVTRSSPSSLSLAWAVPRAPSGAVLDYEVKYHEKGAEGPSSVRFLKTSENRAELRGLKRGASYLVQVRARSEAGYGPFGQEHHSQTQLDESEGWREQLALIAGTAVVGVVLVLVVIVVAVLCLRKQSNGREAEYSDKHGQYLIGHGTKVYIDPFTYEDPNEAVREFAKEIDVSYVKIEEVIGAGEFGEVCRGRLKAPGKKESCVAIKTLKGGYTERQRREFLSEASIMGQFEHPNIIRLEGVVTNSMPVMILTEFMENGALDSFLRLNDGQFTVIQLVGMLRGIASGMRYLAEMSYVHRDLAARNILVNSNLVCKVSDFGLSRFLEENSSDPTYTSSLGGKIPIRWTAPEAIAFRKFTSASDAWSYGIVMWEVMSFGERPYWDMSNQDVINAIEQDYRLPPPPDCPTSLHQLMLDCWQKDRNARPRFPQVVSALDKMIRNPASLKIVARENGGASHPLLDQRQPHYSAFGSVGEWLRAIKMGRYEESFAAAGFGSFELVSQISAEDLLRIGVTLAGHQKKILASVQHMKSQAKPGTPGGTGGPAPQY
The conditions noted are these: at 1 µM.

In assay [7] the target is T4, Ephrin type-B receptor 4 (Homo sapiens). The conditions noted are these: at 10 µM.
The target of assay [8] is Receptor tyrosine-protein kinase erbB-4 (Homo sapiens) (UniProt Q15303). The conditions noted are these: at 1 µM.
Chain of Receptor tyrosine-protein kinase erbB-4 (Homo sapiens) (Q15303 whole entry): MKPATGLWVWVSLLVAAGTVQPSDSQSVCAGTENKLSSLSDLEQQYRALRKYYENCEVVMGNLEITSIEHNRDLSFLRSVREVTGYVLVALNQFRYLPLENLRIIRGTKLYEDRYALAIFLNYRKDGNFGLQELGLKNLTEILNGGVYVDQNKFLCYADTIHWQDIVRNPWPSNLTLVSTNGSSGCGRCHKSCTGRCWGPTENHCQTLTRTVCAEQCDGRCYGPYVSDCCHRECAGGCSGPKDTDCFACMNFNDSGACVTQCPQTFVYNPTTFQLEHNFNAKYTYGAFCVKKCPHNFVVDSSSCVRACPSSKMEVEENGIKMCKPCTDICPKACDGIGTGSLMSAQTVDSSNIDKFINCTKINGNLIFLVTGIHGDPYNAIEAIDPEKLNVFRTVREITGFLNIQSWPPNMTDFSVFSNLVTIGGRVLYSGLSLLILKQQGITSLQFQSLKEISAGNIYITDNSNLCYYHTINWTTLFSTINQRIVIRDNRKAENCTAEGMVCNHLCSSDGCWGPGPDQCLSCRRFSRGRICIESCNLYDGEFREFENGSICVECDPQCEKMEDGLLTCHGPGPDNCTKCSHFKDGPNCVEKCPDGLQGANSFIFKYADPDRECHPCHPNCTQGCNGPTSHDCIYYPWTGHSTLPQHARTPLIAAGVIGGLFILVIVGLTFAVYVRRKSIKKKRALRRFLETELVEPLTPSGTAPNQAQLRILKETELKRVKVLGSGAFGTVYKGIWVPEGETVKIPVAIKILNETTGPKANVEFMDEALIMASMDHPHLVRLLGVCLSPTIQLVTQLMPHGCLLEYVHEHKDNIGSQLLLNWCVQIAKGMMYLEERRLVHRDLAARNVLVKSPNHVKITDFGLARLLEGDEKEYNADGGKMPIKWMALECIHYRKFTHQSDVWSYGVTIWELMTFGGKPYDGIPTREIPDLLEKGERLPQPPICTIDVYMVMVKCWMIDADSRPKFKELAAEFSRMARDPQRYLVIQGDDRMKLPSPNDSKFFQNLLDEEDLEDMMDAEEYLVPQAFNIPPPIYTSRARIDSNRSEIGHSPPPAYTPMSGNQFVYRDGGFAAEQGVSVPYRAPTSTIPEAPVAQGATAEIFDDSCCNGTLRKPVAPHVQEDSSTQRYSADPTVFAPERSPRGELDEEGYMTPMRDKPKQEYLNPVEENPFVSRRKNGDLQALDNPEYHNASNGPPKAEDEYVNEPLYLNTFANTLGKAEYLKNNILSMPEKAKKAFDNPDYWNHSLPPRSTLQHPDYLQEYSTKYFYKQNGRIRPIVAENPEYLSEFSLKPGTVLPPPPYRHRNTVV
Assay [9] has the same target. The settings on record: at 10 µM.
For assay [10], the target named is Focal adhesion kinase 1 (Homo sapiens) (UniProt Q05397). The settings on record: at 1 µM.
Chain of Focal adhesion kinase 1 (Homo sapiens) (Q05397 2-1052 limits assumed): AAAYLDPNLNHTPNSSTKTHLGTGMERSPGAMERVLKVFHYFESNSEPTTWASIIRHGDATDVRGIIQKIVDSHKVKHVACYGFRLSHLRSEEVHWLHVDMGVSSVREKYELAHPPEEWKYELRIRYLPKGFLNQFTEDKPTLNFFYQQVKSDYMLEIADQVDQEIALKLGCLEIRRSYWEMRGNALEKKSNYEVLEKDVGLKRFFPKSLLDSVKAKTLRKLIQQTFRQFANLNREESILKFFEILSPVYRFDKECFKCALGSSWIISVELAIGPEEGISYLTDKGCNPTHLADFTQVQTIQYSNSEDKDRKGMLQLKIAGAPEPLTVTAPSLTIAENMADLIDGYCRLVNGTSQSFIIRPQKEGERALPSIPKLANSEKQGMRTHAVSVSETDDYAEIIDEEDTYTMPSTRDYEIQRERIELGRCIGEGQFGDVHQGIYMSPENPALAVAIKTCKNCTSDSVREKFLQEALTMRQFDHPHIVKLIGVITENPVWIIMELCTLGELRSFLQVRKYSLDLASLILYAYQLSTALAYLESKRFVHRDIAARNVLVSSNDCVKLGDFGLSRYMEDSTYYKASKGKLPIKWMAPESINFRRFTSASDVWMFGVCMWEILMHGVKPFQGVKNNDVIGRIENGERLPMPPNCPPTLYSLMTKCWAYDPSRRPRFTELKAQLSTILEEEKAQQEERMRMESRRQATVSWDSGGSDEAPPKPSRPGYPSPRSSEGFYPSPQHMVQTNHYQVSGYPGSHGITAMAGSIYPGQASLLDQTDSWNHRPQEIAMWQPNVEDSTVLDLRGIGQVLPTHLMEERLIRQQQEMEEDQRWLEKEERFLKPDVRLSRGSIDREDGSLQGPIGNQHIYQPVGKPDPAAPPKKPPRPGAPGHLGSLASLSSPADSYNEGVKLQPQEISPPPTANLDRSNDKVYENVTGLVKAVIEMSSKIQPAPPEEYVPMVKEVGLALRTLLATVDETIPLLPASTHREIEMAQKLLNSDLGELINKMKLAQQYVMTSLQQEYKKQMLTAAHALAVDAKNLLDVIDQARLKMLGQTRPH

For `CO[C@H]1C[C@@H]2CC[C@@H](C)[C@@](O)(O2)C(=O)C(=O)N2CCCC[C@H]2C(=O)O[C@H]([C@H](C)C[C@@H]2CC[C@@H](O)[C@H](OC)C2)CC(=O)[C@H](C)/C=C(\C)[C@@H](O)[C@@H](OC)C(=O)[C@H](C)C[C@H](C)/C=C/C=C/C=C/1C`, the residual activity is 105% in [1]; 121% in [2]; 105% in assay [3]; 100% (inactive) in [4]; 57% in assay [5]; 112% in assay [6]. For the same compound, the residual activity in assay [7] stood at 147%; in assay [8], 106%; in assay [9], 130%; in assay [10], 118%.

As usually defined, the residual activity is the signal under treatment as a percentage of the control signal.
